Experimental data reported in PubChem BioAssay (EPA / NIEHS).
Activity calls are given as the source filed them. The calls were made as follows: active = hit-call score of the fitted dose curve at least 0.9, where 1 is the maximum; inactive = score below 0.9.

Legend:
Details in all cases: mRNA level, 48 h; actives raise or lower the signal
[1] = read-out: catalase (CAT), CAT (gene 847); experiment: LTEA_HepaRG_CAT: Life Technologies and Expression Analysis (LTEA) Assay for catalase (CAT) using HepaRG (AID 2283452)
Procedure, shortened: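 HepaRG cells in serum-free induction medium, 0.5% DMSO vehicle, exposed 48 h in duplicate over 8 half-log concentrations from 100 uM. CAT mRNA measured by qRT-PCR, normalized to ACTB, GAPDH, POLR2A; bidirectional fit versus DMSO.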

[2] = read-out: flavin-containing dimethylaniline monooxygenases 3 (FMO3), FMO3 (gene 2328); experiment: LTEA_HepaRG_FMO3: Life Technologies and Expression Analysis (LTEA) Assay for flavin-containing dimethylaniline monooxygenases 3 (FMO3) using HepaRG (AID 2283453)
Procedure, shortened: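 Differentiated HepaRG cells in serum-free induction medium, exposed 48 h in duplicate to 8 half-log concentrations up to 100 uM in 0.5% DMSO. FMO3 mRNA by qRT-PCR, normalized to ACTB, GAPDH, POLR2A; bidirectional fit vs DMSO.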

[3] = read-out: Cytochrome P450 (CYP1A1), CYP1A1 (gene 1543); experiment: LTEA_HepaRG_CYP1A1: Life Technologies and Expression Analysis (LTEA) Assay for Cytochrome P450 (CYP1A1) using HepaRG (AID 2283454)
Procedure, shortened: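 CYP1A1 transcript levels measured by Fluidigm qRT-PCR against three housekeeping genes, 48 h after chemical dosing of human HepaRG cells (highest concentration 100 uM, half-log steps, 0.5% DMSO vehicle). Gain or loss of signal fitted relative to DMSO.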

[4] = read-out: CFLAR gene, CFLAR (gene 8837); experiment: LTEA_HepaRG_CFLAR: Life Technologies and Expression Analysis (LTEA) Assay for CFLAR gene using HepaRG (AID 2283455)
Procedure, shortened: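 Differentiated HepaRG cells in serum-free induction medium were exposed 48 h in duplicate to eight half-log concentrations up to 100 uM in 0.5% DMSO; mRNA measured by TaqMan qRT-PCR, normalized to ACTB, GAPDH, POLR2A; bidirectional fitting versus DMSO.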

[5] = read-out: Forkhead box O1 (FOXO1), FOXO1 (gene 2308); experiment: LTEA_HepaRG_FOXO1: Life Technologies and Expression Analysis (LTEA) Assay for Forkhead box O1 (FOXO1) using HepaRG (AID 2283456)
Procedure, shortened: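 Differentiated HepaRG cells, in serum-free induction medium with 0.5% DMSO, exposed 48 h in duplicate to 8-point half-log series from 100 uM. FOXO1 mRNA measured by TaqMan qRT-PCR, normalized to ACTB, GAPDH, POLR2A; bidirectional fit versus DMSO.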

[6] = read-out: growth arrest and DNA damage 45 (GADD45A), GADD45A (gene 1647); experiment: LTEA_HepaRG_GADD45A: Life Technologies and Expression Analysis (LTEA) Assay for growth arrest and DNA damage 45 (GADD45A) using HepaRG (AID 2283458)
Procedure, shortened: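 Differentiated HepaRG cells exposed 48 h in serum-free induction medium to 8 concentrations, top 100 uM in half-log steps, 0.5% DMSO. GADD45A mRNA quantified by qRT-PCR, normalized to ACTB, GAPDH and POLR2A; bidirectional fit versus DMSO.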

[7] = read-out: Forkhead box O3 (FOXO3), FOXO3 (gene 2309); experiment: LTEA_HepaRG_FOXO3: Life Technologies and Expression Analysis (LTEA) Assay for Forkhead box O3 (FOXO3) using HepaRG (AID 2283459)
Procedure, shortened: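 Differentiated human HepaRG cells, 48 h post-plating, exposed in duplicate for 48 h in serum-free induction medium; 8-point half-log series from 100 uM in 0.5% DMSO. FOXO3 mRNA by TaqMan qRT-PCR, normalized to ACTB/GAPDH/POLR2A; bidirectional fit versus DMSO.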

[8] = read-out: ABC Transporter (ABCB1), ABCB1 (gene 5243); experiment: LTEA_HepaRG_ABCB1: Life Technologies and Expression Analysis (LTEA) Assay for ABC Transporter (ABCB1) using HepaRG (AID 2283460)
Procedure, shortened: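 HepaRG cells exposed in duplicate for 48 h in serum-free induction medium to eight half-log concentrations up to 100 uM in 0.5% DMSO. ABCB1 mRNA quantified by qRT-PCR, normalised to ACTB, GAPDH and POLR2A; fitted bidirectionally versus DMSO.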

[9] = read-out: growth arrest and DNA damage 45 (GADD45B), GADD45B (gene 4616); experiment: LTEA_HepaRG_GADD45B: Life Technologies and Expression Analysis (LTEA) Assay for growth arrest and DNA damage 45 (GADD45B) using HepaRG (AID 2283461)
Procedure, shortened: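 Transcript level quantified by Fluidigm TaqMan qRT-PCR with three housekeeping genes for normalization, analyzed for up- or down-regulation against 0.5% DMSO. HepaRG cultures dosed 48 h at eight half-log concentrations up to 100 uM, duplicates.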

[10] = read-out: ABC Transporter (ABCC3), ABCC3 (gene 8714); experiment: LTEA_HepaRG_ABCC3: Life Technologies and Expression Analysis (LTEA) Assay for ABC Transporter (ABCC3) using HepaRG (AID 2283462)
Procedure, shortened: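 Transcript level by TaqMan qRT-PCR, normalised to three housekeeping genes, fitted in both directions relative to vehicle. Chemicals tested in duplicate at eight half-log concentrations up to 100 uM for 48 h on HepaRG cells (0.5% DMSO).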

[11] = read-out: ABC Transporter (ABCB11), ABCB11 (gene 8647); experiment: LTEA_HepaRG_ABCB11: Life Technologies and Expression Analysis (LTEA) Assay for ABC Transporter (ABCB11) using HepaRG (AID 2283463)
Procedure, shortened: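 Differentiated human HepaRG cells in serum-free induction medium, dosed in duplicate for 48 h. Eight-point half-log series from 100 uM in 0.5% DMSO; ABCB11 mRNA by qRT-PCR, normalized to ACTB, GAPDH, POLR2A, fitted bidirectionally versus DMSO.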

[12] = read-out: ABC Transporter (ABCC2), ABCC2 (gene 1244); experiment: LTEA_HepaRG_ABCC2: Life Technologies and Expression Analysis (LTEA) Assay for ABC Transporter (ABCC2) using HepaRG (AID 2283464)
Procedure, shortened: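 Endpoint is ABCC2 transcript level from qRT-PCR, normalized to three housekeeping genes and fitted bidirectionally relative to DMSO. Human HepaRG cells received test chemical for 48 h at up to 100 uM (8 points, half-log steps, 0.5% DMSO), duplicate wells.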

[13] = read-out: Broad substrate specificity ATP-binding cassette transporter ABCG2 (Homo sapiens) (UniProt Q9UNQ0); experiment: LTEA_HepaRG_ABCG2: Life Technologies and Expression Analysis (LTEA) Assay for ABC Transporter (ABCG2) using HepaRG (AID 2283465)
Procedure, shortened: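 Differentiated HepaRG cells were exposed for 48 h in serum-free induction medium to 8 half-log concentrations, top 100 uM, in 0.5% DMSO. ABCG2 mRNA was measured by qRT-PCR, normalized to ACTB, GAPDH and POLR2A, with bidirectional fitting versus DMSO.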

[14] = read-out: ATP-citrate lyase (ACLY), ACLY (gene 47); experiment: LTEA_HepaRG_ACLY: Life Technologies and Expression Analysis (LTEA) Assay for ATP-citrate lyase (ACLY) using HepaRG (AID 2283466)
Procedure, shortened: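 Differentiated HepaRG cells exposed 48 h in serum-free induction medium to eight half-log concentrations up to 100 uM in 0.5% DMSO, duplicates. Transcript measured by Fluidigm TaqMan qRT-PCR, normalized to ACTB, GAPDH, POLR2A; bidirectional fit versus DMSO.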

[15] = read-out: Peroxisomal acyl-coenzyme A oxidase 1 (ACOX1) gene, ACOX1 (gene 51); experiment: LTEA_HepaRG_ACOX1: Life Technologies and Expression Analysis (LTEA) Assay for Peroxisomal acyl-coenzyme A oxidase 1 (ACOX1) gene using HepaRG (AID 2283467)
Procedure, shortened: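 HepaRG cells, plated 48 h then switched to serum-free induction medium, were exposed in duplicate for 48 h to 8-point half-log concentrations up to 100 uM in 0.5% DMSO. ACOX1 mRNA was measured by qRT-PCR, normalized to ACTB/GAPDH/POLR2A, and fitted bidirectionally versus DMSO.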

[16] = read-out: Alkaline Phosphatase, Placental (ALPP) gene, ALPP (gene 250); experiment: LTEA_HepaRG_ALPP: Life Technologies and Expression Analysis (LTEA) Assay for Alkaline Phosphatase, Placental (ALPP) gene using HepaRG (AID 2283468)
Procedure, shortened: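 ALPP transcript level, measured by qRT-PCR and normalized to three housekeeping genes (ACTB, GAPDH, POLR2A), after 48 h dosing of differentiated HepaRG in serum-free induction medium. Top concentration 100 uM with half-log dilutions (8 points, 0.5% DMSO, duplicates); bidirectional fitting relative to DMSO.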

[17] = read-out: Bcl-2 (BAD) gene, BAD (gene 572); experiment: LTEA_HepaRG_BAD: Life Technologies and Expression Analysis (LTEA) Assay for Bcl-2 (BAD) gene using HepaRG (AID 2283469)
Procedure, shortened: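 Differentiated HepaRG cells were exposed in duplicate in 0.5% DMSO for 48 h to eight-point half-log concentrations up to 100 uM. BAD mRNA was measured by Fluidigm TaqMan qRT-PCR, normalized to ACTB, GAPDH and POLR2A, and fitted bidirectionally against DMSO.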

[18] = read-out: Bcl-2 (BAX) gene, BAX (gene 581); experiment: LTEA_HepaRG_BAX: Life Technologies and Expression Analysis (LTEA) Assay for Bcl-2 (BAX) gene using HepaRG (AID 2283470)
Procedure, shortened: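 Differentiated HepaRG cells exposed 48 h in serum-free induction medium, eight half-log concentrations from 100 uM, in duplicate, 0.5% DMSO vehicle. BAX mRNA by TaqMan qRT-PCR, normalised to ACTB, GAPDH and POLR2A.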

[19] = read-out: adenosine kinase (ADK) gene, ADK (gene 132); experiment: LTEA_HepaRG_ADK: Life Technologies and Expression Analysis (LTEA) Assay for adenosine kinase (ADK) gene using HepaRG (AID 2283471)
Procedure, shortened: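 HepaRG (human liver), 48 h chemical exposure, 8-pt half-log series, top 100 uM, 0.5% DMSO vehicle. Readout: ADK mRNA by qRT-PCR vs housekeeping genes; bidirectional curve fit relative to DMSO baseline.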

Measured: AC50

Sequence of Broad substrate specificity ATP-binding cassette transporter ABCG2 (Homo sapiens) (Q9UNQ0 whole entry, looked up): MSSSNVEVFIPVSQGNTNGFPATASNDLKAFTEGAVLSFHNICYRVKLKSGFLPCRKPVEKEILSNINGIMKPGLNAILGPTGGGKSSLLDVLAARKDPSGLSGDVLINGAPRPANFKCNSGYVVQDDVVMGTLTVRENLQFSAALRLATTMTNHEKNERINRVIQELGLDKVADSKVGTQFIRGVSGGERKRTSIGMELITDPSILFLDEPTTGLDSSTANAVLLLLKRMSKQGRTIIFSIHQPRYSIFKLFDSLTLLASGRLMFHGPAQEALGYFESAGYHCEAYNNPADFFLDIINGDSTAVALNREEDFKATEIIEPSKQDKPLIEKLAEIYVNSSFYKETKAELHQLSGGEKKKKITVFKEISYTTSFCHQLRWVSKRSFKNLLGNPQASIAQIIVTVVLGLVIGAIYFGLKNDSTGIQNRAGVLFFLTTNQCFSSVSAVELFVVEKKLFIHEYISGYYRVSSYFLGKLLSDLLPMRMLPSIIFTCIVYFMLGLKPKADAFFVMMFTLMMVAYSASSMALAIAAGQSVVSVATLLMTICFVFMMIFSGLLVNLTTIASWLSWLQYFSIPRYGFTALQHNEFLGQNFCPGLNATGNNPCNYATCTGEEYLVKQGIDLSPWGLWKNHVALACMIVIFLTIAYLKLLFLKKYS

c1ccc(N=Nc2ccccc2)cc1
inactive: [1] | [2] | [4] | [5] | [6] | [7] | [8] | [9] | [10] | [11] | [12] | [13] | [14] | [15] | [16] | [17] | [18] | [19]
active: [3] 36.6 µM

OCCOCCO
inactive: [1] | [2] | [3] | [4] | [5] | [6] | [7] | [8] | [9] | [10] | [11] | [12] | [13] | [14] | [15] | [16] | [17] | [18] | [19]

Cc1ccc([N+](=O)[O-])cc1
active: [3] 9.92 µM | [8] 2.47 µM | [12] 13 µM
inactive: [1] | [2] | [4] | [5] | [6] | [7] | [9] | [10] | [11] | [13] | [14] | [15] | [16] | [17] | [18] | [19]

Nc1ccc(N=Nc2ccccc2)cc1
active: [1] 14.9 µM | [2] 19.1 µM | [3] 35.8 µM | [4] 20.8 µM | [5] 30.9 µM | [7] 18.4 µM | [8] 15.5 µM | [9] 29 µM | [11] 13.8 µM | [12] 13.2 µM | [13] 13 µM | [14] 13.3 µM | [15] 14 µM | [18] 6.31 µM | [19] 10.7 µM
inactive: [6] | [16] | [17]

C1=Cc2cccc3cccc1c23
active: [3] 20.9 µM
inactive: [1] | [2] | [4] | [5] | [6] | [7] | [8] | [9] | [10] | [12] | [13] | [14] | [15] | [16] | [17] | [18] | [19]

ClC1=C(Cl)C2(Cl)C3C(Cl)C=CC3C1(Cl)C2(Cl)Cl (centres undefined)
inactive: [1] | [2] | [4] | [5] | [6] | [7] | [9] | [10] | [14] | [15] | [16] | [17] | [18] | [19]
active: [3] 18.3 µM | [8] 1.45 µM | [11] 41.6 µM | [12] 11.4 µM | [13] 8.6 µM

CCCCCCCCOC(=O)c1ccc(C(=O)OCCCCCCCC)c(C(=O)OCCCCCCCC)c1
active: [3] 50.5 µM
inactive: [1] | [2] | [4] | [5] | [6] | [7] | [8] | [9] | [10] | [11] | [12] | [13] | [14] | [15] | [16] | [17] | [18] | [19]

CC(C)(C)OOC(C)(C)CCC(C)(C)OOC(C)(C)C
inactive: [1] | [2] | [4] | [6] | [7] | [8] | [9] | [10] | [11] | [12] | [13] | [14] | [15] | [16] | [17] | [18] | [19]
active: [3] 64.2 µM
